Consider six compounds from PubChem BioAssay (Tox21).

Where “and” joins values, the source holds several entries; their conditions need not be identical. Equal values may be shown once. A number with no mark means an inactive call. Inconclusive results are not listed. Calls of active or inactive are those of the source. Unless noted, calls come from the whole dose curve; as a rule, active = well fitted curve in the direction sought with a large enough effect in the repeat runs; inconclusive = weak or mixed curves; inactive = no such curve, though single readings can be large; an effect the other way counts as inactive or inconclusive. Starred links: 1 amine or outer side, 2 acyl side, 3 side chain; linkers in the order of their positions; H or OH if unused. Positions of bridges follow the written chain, without caps; N, C: chain ends. Non-standard residues stand in square brackets, D forms with d. Residues, ends and D or L forms follow the SMILES beside them. Chains are numbered I, II in the order given. Actinocin(9to1) = Cc1c2oc3c(C)ccc(C(=O)[*:1])c3nc-2c(C(=O)[*:2])c(N)c1=O; NMeV = CN[C@H](C(=O)O)C(C)C; Sar = CNCC(=O)O

Experiment [1] concerns the target Progesterone receptor (Homo sapiens) (UniProt P06401). As to the kind of experiment: qHTS assay to identify small molecule antagonists of the progesterone receptor (PR) signaling pathway (AID 1346795; active = well fitted inhibition curve with a large enough effect in the signal ratio in the repeat runs, not every such curve was filed as active; the % refers to the signal ratio; note: potency is the fitted concentration of half-maximal effect). The method in brief:
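After 6 hr plating at 37C in 2% stripped-serum medium, PR-UAS-bla HEK293T cells got compounds, then 1 nM R5020. Sixteen hours later, LiveBLAzer substrate was applied for 2 hr at room temperature and fluorescence was recorded.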

The nature of experiment [2]: qHTS assay to identify small molecule antagonists of the TGF-beta/Smad signaling pathway - cell viability counter screen (AID 1346824). Note: nearly all actives have a fitted effect of over 50% in size. Put shortly: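 Cytotoxicity counter-screen run in the same wells as the beta-lactamase Smad reporter read: CellTiter-Glo luminescence after 30 min at room temperature. HEK 293T SBE-bla cells had 5 hr compound exposure at 37 C with TGF-beta1 (0.25 ng/mL stock).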

A short description of experiment [3]: qHTS assay to identify small molecule agonists of the TGF-beta/Smad signaling pathway - cell viability counter screen (AID 1346829). Note: top concentration of the series differs between compounds; nearly all actives have a fitted effect of over 45% in size. The method in brief: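 After overnight seating at 37 C and 5% CO2, reporter cells got compounds for 5 hr and FRET substrate for 2 hr; cell viability then came from CellTiter-Glo luminescence.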
Experiment [4] can be described thus: qHTS assay to identify small molecule agonists of the TGF-beta/Smad signaling pathway (AID 1346859; active = well fitted activation curve with a large enough effect in the signal ratio in the repeat runs, not every such curve was filed as active; the % refers to the signal ratio; note: series mostly up to about 77 µM). The method in brief:
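Dual-wavelength fluorescence (460/530 nm emission) quantified beta-lactamase expression under the Smad binding element in HEK 293T cells following 5 hr compound treatment at 37 C.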

The target in experiment [5] is Thyrotropin-releasing hormone receptor (Homo sapiens) (UniProt P34981). The experiment can be described thus: qHTS assay to identify small molecule antagonists of the thyrotropin-releasing hormone receptor (TRHR) signaling pathway (AID 1346877; active = well fitted inhibition curve with a large enough effect in the repeat runs, not every such curve was filed as active; note: series mostly up to about 51 µM). Put shortly:
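Cells (TRHR-HEK293) are plated and kept 18 h at 37 °C/5% CO2. A calcium-sensitive dye is added for 2 h, compound follows for 5 min at room temperature, and TRH is then given at 1 nM final.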

The target is the same in experiment [6]. As to the kind of experiment: qHTS assay to identify small molecule agonists of the thyrotropin-releasing hormone receptor (TRHR) signaling pathway (AID 1346891; calls by dose curve;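 note: HEK293 cells expressing TRHR with calcium dye readout; series mostly up to about 58 µM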). Put shortly: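 Kinetic fluorescence (3 min, 1 s intervals) reported intracellular calcium after compound transfer onto TRHR-Hek293 cells pre-loaded with dye for 2 h at 37 °C.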
On the technique in general: qHTS replaces the single test concentration by a dilution series.

Experiment [7] can be described thus: Human pregnane X receptor (PXR) small molecule agonists, qHTS cell viability counter screen (AID 1346977). Note: nearly all actives have a fitted effect of over 50% in size. Note: potency is the fitted concentration of half-maximal effect. The method in brief: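 HepG2 cells stably carrying the PXR-Luc reporter are cultured with 5% charcoal-stripped FBS and treated with compounds for 24hr. CellTiter-Fluor is added at 23hr and fluorescence is read after 1hr.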
Experiment [8] is described as follows: Caspase-3/7 induction in HepG2 cells by small molecules, qHTS assay (AID 1346978). Note: nearly all actives have a fitted effect of over 15% in size. Note: potency is the fitted concentration of half-maximal effect. Put shortly: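 Caspase-3/7 induction was measured by Caspase-Glo 3/7 luminescence (30 min, room temperature) after a 17 hr compound exposure of wild-type HepG2 cells seeded at 2,000 per well and pre-incubated 5 hr.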
Experiment [9] is described as follows: Caspase-3/7 induction in CHO-K1 cells by small molecules, qHTS assay (AID 1346980). Note: nearly all actives have a fitted effect of over 15% in size. Note: potency is the fitted concentration of half-maximal effect. The method in brief:
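Luminescent Caspase-Glo 3/7 read (30min, room temperature) quantified apoptosis induction. Cells were wild-type CHO-K1, treated with compound for 17hr at 37 C and 5% CO2.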

The nature of experiment [10]: Caspase-3/7 induction in HepG2 cells by small molecules, qHTS cell viability counter screen (AID 1346981). Note: nearly all actives have a fitted effect of over 30% in size. Note: potency is the fitted concentration of half-maximal effect. Put shortly:
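Steps: seed 2,000 HepG2 cells per well; incubate 5 hr at 37 C; pin-add compounds in DMSO; incubate 16 hr; add CellTiter-Fluor; after 1 hr at 37 C and 5% CO2, read fluorescence.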

The target of experiment [11] is Nuclear receptor subfamily 1 group I member 2 (Homo sapiens) (UniProt O75469). The experiment can be described thus: Human pregnane X receptor (PXR) small molecule agonists, qHTS assay (AID 1346982). Note: nearly all actives have a fitted effect of over 35% in size. Put shortly:
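Agonist mode qHTS: PXR-Luc HepG2 cells plated 5 hr before DMSO-dissolved compounds were pinned in, cultured 24 hr at 37 C, 5% CO2; ONE-Glo luminescence readout.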

The target is the same in experiment [12]. As to the kind of experiment: CYP3A4 induction through human pregnane X receptor (PXR) by small molecules, qHTS assay (AID 1346984). Note: nearly all actives have a fitted effect of over 40% in size. The method in brief: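 Steps: seed DPX-2 cells, 5 hr at 37C; pin-transfer compounds; 24 hr at 37C; add Luciferin-IPA (3uM final), 3 hr at 37C; add One-Glo, 30 min RT; read luminescence.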
For experiment [13] the target is unchanged. The experiment can be described thus: Human pregnane X receptor (PXR) activation by small molecules, qHTS assay (AID 1346985). Note: nearly all actives have a fitted effect of over 40% in size. Note: potency is the fitted concentration of half-maximal effect. Put shortly: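 DPX-2 cells (HepG2 co-transfected with a PXR response element and a CYP3A4-promoter luciferase construct) were seeded at 2,000 per well, rested 5 hr at 37C, then exposed to DMSO-dissolved compounds for 24 hr. Activation was read as luciferase luminescence.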

For experiment [14], the target named is Cytochrome P450 2D6 (Homo sapiens) (UniProt P10635). As to the kind of experiment: Cytochrome P450 Family 2 Subfamily D Member 6 (CYP2D6) small molecule antagonists: luciferase reporter qHTS assay (AID 1671196). Note: series mostly up to about 120 µM; nearly all actives have a fitted effect of over 50% in size. The method in brief:
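P450-Glo format: CYP2D6 converts a proluciferin substrate to luciferin in an NADPH-driven reaction lasting 1 h at room temperature. Light output, proportional to CYP2D6 activity, reflects interference by test chemicals.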

Experiment [15] addresses Cytochrome P450 2C19 (Homo sapiens) (UniProt P33261). As to the kind of experiment: Cytochrome P450 Family 2 Subfamily C Member 19 (CYP2C19) small molecule antagonists: luciferase reporter qHTS assay (AID 1671197). Note: nearly all actives have a fitted effect of over 65% in size. Note: potency is the fitted concentration of half-maximal effect. The method in brief:
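Inhibition of CYP2C19 was scored from loss of luminescence in a P450-Glo proluciferin substrate assay, NADPH-started and run 1 h at 37C, with ketoconazole as positive control.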

The target in experiment [16] is Cytochrome P450 2C9 (Homo sapiens) (UniProt P11712). The experiment can be described thus: Cytochrome P450 Family 2 Subfamily C Member 9 (CYP2C9) small molecule antagonists: luciferase reporter qHTS assay (AID 1671198). Note: nearly all actives have a fitted effect of over 50% in size. Note: potency is the fitted concentration of half-maximal effect. The method in brief: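 Enzyme-substrate mix preincubated with compound 10 min at room temperature; reaction started with NADPH regeneration solution, 1 h 37C. Luminescent luciferin product read after 20 min detection reagent.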
A general note: In a reporter assay the amount or activity of a reporter protein is the signal.

Experiment [17] can be described thus: qHTS assay to identify small molecule agonists of the progesterone receptor (PR) signaling pathway - cell viability counter screen (AID 1346799; calls by dose curve; note: nearly all actives have a fitted effect of over 45% in size). The method in brief:
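Viability was scored by ATP luminescence (CellTiter-Glo, 30 min, room temperature) in the same wells used for the reporter readout, after 16 hr compound exposure of PR-UAS-bla HEK293T cells.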

A short description of experiment [18]: Caspase-3/7 induction in CHO-K1 cells by small molecules, qHTS cell viability counter screen (AID 1346979). Note: nearly all actives have a fitted effect of over 35% in size. The method in brief: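 Seeding: 1,500 CHO-K1 cells/well. Rest: 5hr, 37C. Treatment: compounds in DMSO, 16hr. Read: CellTiter-Fluor, 1hr, fluorescence.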
Experiment [19] has as its target Nuclear receptor subfamily 1 group I member 2 (Rattus norvegicus) (UniProt Q9R1A7). As to the kind of experiment: Rat pregnane X receptor (rPXR) activation by small molecules, qHTS assay (AID 1346983). Note: nearly all actives have a fitted effect of over 20% in size. The following applies: rPXR luciferase reporter cells, One-Glo luminescence, 24 h; active compounds read high. The method in brief:
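Luminescent readout (One-Glo luciferase, 30 min room temperature) followed 24 hr compound treatment at 37 C of rPXR cells plated 2,000 per well and preincubated 5hr; qHTS format with compounds delivered in DMSO.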
% is set by controls: 0 for no effect and ±100 for the full control effect.

Sequence of Cytochrome P450 2C9 (Homo sapiens) (P11712 whole entry, looked up): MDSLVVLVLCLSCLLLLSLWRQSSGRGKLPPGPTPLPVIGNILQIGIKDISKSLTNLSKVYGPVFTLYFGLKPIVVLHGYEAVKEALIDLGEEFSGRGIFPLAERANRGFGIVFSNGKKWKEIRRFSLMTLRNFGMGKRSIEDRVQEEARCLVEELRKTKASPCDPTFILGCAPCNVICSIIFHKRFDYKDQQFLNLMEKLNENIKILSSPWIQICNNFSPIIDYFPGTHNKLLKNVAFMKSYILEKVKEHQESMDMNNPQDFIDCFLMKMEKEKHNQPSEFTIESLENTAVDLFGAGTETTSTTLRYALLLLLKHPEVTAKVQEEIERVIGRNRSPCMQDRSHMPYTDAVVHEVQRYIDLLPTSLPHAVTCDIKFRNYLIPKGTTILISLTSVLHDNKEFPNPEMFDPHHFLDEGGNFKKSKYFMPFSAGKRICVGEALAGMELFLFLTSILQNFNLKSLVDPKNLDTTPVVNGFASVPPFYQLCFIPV
Sequence of Thyrotropin-releasing hormone receptor (Homo sapiens) (P34981 whole entry, looked up): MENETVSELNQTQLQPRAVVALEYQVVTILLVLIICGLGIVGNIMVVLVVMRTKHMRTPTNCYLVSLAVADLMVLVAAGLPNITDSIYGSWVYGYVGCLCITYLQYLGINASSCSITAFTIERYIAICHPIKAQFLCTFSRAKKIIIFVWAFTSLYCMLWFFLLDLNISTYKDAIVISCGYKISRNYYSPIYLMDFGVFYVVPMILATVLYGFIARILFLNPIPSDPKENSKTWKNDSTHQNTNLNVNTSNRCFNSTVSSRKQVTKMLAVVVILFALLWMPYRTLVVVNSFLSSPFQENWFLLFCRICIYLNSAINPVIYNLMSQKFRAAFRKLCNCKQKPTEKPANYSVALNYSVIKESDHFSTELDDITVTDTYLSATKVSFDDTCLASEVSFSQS
Sequence of Cytochrome P450 2D6 (Homo sapiens) (P10635 whole entry, looked up): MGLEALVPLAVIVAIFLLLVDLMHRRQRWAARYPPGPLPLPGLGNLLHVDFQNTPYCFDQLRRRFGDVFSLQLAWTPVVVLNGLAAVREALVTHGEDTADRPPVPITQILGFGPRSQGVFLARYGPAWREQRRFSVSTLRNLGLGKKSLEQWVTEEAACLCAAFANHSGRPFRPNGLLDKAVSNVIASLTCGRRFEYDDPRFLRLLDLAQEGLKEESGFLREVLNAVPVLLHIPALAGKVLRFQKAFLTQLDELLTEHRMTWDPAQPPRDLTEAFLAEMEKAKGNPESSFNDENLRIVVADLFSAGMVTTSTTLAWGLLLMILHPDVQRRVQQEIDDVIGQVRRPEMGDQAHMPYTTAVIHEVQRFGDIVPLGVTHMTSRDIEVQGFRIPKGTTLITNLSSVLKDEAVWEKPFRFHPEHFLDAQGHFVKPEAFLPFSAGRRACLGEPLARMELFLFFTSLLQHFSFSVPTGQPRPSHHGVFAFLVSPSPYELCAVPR
Sequence of Progesterone receptor (Homo sapiens) (P06401 whole entry, looked up): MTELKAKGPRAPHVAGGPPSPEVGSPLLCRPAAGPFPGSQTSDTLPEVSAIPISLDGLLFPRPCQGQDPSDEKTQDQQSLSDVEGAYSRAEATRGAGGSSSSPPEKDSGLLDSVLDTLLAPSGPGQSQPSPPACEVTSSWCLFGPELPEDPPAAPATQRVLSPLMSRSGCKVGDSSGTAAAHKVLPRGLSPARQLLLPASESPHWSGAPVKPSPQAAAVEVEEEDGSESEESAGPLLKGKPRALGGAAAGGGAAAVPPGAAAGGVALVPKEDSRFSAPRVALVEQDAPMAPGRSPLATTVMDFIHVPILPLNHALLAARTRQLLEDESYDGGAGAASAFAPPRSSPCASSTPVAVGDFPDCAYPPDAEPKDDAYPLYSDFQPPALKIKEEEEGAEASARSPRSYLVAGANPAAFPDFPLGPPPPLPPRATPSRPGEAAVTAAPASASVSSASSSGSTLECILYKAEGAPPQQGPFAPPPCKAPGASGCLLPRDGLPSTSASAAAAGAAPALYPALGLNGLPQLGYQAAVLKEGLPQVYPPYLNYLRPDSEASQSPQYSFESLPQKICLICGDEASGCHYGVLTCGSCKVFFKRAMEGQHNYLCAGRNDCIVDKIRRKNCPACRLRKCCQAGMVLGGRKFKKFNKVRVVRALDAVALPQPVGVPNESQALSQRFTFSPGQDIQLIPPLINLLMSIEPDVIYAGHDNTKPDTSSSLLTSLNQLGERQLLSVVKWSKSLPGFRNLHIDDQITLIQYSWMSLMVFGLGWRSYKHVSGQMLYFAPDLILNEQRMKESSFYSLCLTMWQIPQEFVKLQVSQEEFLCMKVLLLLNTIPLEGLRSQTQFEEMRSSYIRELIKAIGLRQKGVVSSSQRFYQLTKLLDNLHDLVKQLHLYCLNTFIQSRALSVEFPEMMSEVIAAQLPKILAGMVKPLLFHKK
Sequence of Cytochrome P450 2C19 (Homo sapiens) (P33261 whole entry, looked up): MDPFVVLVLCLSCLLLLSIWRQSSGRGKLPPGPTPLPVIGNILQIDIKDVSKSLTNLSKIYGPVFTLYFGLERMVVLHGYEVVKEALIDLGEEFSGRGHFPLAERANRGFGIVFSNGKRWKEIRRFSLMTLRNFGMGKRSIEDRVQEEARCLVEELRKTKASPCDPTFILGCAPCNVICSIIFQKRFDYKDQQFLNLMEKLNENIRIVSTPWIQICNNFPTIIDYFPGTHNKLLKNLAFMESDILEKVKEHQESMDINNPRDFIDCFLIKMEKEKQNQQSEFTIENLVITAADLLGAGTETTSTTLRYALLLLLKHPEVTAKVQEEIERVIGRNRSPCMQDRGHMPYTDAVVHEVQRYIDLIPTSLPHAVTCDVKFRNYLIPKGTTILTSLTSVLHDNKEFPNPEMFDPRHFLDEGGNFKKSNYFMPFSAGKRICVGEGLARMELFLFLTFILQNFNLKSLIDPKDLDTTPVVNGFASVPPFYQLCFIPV
Sequence of Nuclear receptor subfamily 1 group I member 2 (Homo sapiens) (O75469 whole entry, looked up): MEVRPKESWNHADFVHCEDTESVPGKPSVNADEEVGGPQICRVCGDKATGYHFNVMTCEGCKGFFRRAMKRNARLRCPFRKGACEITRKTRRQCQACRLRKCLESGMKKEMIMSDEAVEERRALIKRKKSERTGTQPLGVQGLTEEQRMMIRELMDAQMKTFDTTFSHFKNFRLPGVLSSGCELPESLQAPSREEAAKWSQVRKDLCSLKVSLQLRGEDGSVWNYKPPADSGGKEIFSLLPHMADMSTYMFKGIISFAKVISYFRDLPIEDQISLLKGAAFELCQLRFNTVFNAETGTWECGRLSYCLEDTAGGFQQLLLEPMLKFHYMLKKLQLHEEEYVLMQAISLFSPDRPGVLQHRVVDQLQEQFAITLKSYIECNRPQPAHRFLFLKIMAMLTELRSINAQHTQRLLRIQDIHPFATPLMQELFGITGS
Sequence of Nuclear receptor subfamily 1 group I member 2 (Rattus norvegicus) (Q9R1A7 whole entry, looked up): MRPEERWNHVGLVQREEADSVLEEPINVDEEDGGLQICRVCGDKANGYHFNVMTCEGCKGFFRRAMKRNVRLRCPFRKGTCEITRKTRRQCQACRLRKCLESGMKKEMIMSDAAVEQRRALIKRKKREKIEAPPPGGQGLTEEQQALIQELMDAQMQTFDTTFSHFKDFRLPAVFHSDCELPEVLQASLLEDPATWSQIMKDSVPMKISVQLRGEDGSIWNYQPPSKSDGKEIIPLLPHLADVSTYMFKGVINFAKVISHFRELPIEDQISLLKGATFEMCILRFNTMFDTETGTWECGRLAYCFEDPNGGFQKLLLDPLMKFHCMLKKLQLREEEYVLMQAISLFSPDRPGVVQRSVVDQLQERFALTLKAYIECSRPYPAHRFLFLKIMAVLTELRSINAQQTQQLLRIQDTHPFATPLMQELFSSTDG

For the compound `Cc1c2oc3c(C)ccc(C(=O)N[C@@H]4C(=O)N[C@H](C(C)C)C(=O)N5CCC[C@H]5C(=O)N(C)CC(=O)N(C)[C@@H](C(C)C)C(=O)O[C@@H]4C)c3nc-2c(C(=O)N[C@@H]2C(=O)N[C@H](C(C)C)C(=O)N3CCC[C@H]3C(=O)N(C)CC(=O)N(C)[C@@H](C(C)C)C(=O)O[C@@H]2C)c(N)c1=O` (I: T[dV]P[Sar][NMeV] / II: T[dV]P[Sar][NMeV]; ester I:1-I:C, II:1-II:C; linker I:N-II:N via Actinocin(9to1)), the Potency in experiment [1] is 26.6 nM (active) and 33.5 nM (active); in [7], 29.8 nM (active) and 47.3 nM (active); in experiment [8], 13.3 nM (active) and 18.8 nM (active); in [9] it was 188 nM (active) and 335 nM (active); in experiment [10] it was 29.8 µM (active) and 15 µM (active). Further, the Potency result in [2], in [3], in experiment [5], in experiment [6], in experiment [11] and in experiment [12] was “inactive” each time. The Potency entry in experiment [13], in experiment [14], in [15] and in experiment [16] was “inactive” in each case. In experiment [4], the call was inactive.
As to `O=C(O)CP(=O)(O)O`, the Potency entry in experiment [1], in experiment [17], in experiment [2], in [3], in [7] and in [8] was “inactive” in each case. Besides, the Potency result in experiment [9], in [10], in experiment [11], in [14], in experiment [15] and in experiment [16] was “inactive” in each case. Moreover, the outcome in experiment [4] was inactive.
On to `CC(C)CCOCc1ccccc1`, for which the Potency result in experiment [1], in experiment [17], in experiment [2], in experiment [3], in experiment [5] and in experiment [6] was “inactive” throughout. Also, the Potency result in experiment [7], in experiment [8], in [18], in [9], in [10] and in [14] was “inactive” throughout. The Potency result in experiment [15] and in experiment [16] was “inactive” each time. Further, the compound was called inactive in experiment [4].
In the case of `COC(=O)c1cccc(C(=O)OC)c1`, the Potency entry in experiment [1], in [17], in [3], in experiment [5], in experiment [6] and in experiment [7] was “inactive” each time. Also, the Potency entry in experiment [8], in experiment [9], in [10], in experiment [11], in [14] and in experiment [15] was “inactive” throughout. In addition, in [16], the Potency result was “inactive”. The compound was classed as inactive in [4].
Consider `CC(=O)O[C@]1(C(C)=O)CC[C@H]2[C@@H]3C[C@H](C)C4=CC(=O)CC[C@]4(C)[C@H]3CC[C@@]21C`, for which the Potency result in experiment [1], in experiment [2], in [3], in experiment [8], in [18] and in experiment [9] was “inactive” each time. Besides, the Potency entry in experiment [10], in [12] and in [14] was “inactive” each time. Moreover, the Potency in experiment [13] was 1.58 µM (active); in [15], 15.9 µM (active); in [16] it was 3.99 µM (active) and 13.8 µM (active).
Turning to `CCC(C)(Oc1ccc(C2(c3ccc(OC(C)(CC)C(=O)O)cc3)CCCCC2)cc1)C(=O)O` (configuration not stated), the Potency entry in experiment [1], in experiment [17], in [2], in experiment [3], in experiment [7] and in experiment [8] was “inactive” each time. Moreover, the Potency result in experiment [18], in experiment [9], in experiment [10], in experiment [11], in [12] and in [13] was “inactive” throughout. Moreover, the Potency result in experiment [14], in experiment [15] and in experiment [16] was “inactive” each time. The compound was classed as inactive in experiment [4]. Moreover, the max activation in experiment [19] was -0.804%.
